Screen size: about 5,500 compounds; about 2,000 (36%) were called active. Another 18% or so got no clear call; they are omitted. No stated cut-off is given here; in the data, active means normalized growth mostly below about 0.91 (no sharp cut-off); inconclusive means no clear call, values can overlap the other calls; inactive means mostly above about 0.92. The list shows a part of the results.
Assay: chemical genetic growth profiling, strain panel (AID 1159580);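 further: tested at 20 µM; growth read once vehicle control cultures reached saturation at 30 °C; 1 = growth at the plate median or of vehicle wells; lower values mean less growth of the strain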
Details: growth OD

Measured: normalized growth

COC(=O)c1ccccc1-n1cccc1C(=O)OC
inactive: S. cerevisiae deletion strains, locus YAL013W, strain DEP1, hits give low values 0.981 | S. cerevisiae deletion strains, locus YBR229C, strain ROT2, hits give low values 0.975 | S. cerevisiae deletion strains, locus YDL101C, strain DUN1, hits give low values 0.971 | S. cerevisiae deletion strains, locus YDL134C, strain PPH21, hits give low values 0.997 | S. cerevisiae deletion strains, locus YDR150W, strain NUM1, hits give low values 1.01 | S. cerevisiae deletion strains, locus YEL061C, strain CIN8, hits give low values 0.994 | S. cerevisiae deletion strains, locus YGR078C, strain PAC10, hits give low values 0.982 | S. cerevisiae deletion strains, locus YGR229C, strain SMI1, hits give low values 1.02 | S. cerevisiae deletion strains, locus YHR030C, strain SLT2, hits give low values 1.04 | S. cerevisiae deletion strains, locus YHR087W, strain rtc3, hits give low values 0.96 | S. cerevisiae deletion strains, locus YJL187C, strain SWE1, hits give low values 0.996 | S. cerevisiae deletion strains, locus YJR043C, strain POL32, hits give low values 0.993 | S. cerevisiae deletion strains, locus YJR075W, strain HOC1, hits give low values 1.05 | S. cerevisiae deletion strains, locus YLR039C, strain RIC1, hits give low values 0.97 | S. cerevisiae deletion strains, locus YLR058C, strain SHM2 (second series), hits give low values 0.989 | S. cerevisiae deletion strains, locus YLR085C, strain ARP6, hits give low values 1.03 | S. cerevisiae deletion strains, locus YLR262C, strain YPT6, hits give low values 0.973 | S. cerevisiae deletion strains, locus YML094W, strain GIM5, hits give low values 0.957 | S. cerevisiae deletion strains, locus YMR219W, strain ESC1, hits give low values 0.99 | S. cerevisiae deletion strains, locus YMR263W, strain SAP30, hits give low values 1.02 | S. cerevisiae deletion strains, locus YNL153C, strain GIM3, hits give low values 1 | S. cerevisiae deletion strains, locus YNL298W, strain CLA4 (second series), hits give low values 0.988 | S. cerevisiae deletion strains, locus YNL322C, strain KRE1, hits give low values 0.992 | S. cerevisiae deletion strains, locus YNR030W, strain Alg12, hits give low values 0.973 | S. cerevisiae deletion strains, locus YOL006C, strain TOP1, hits give low values 0.969 | S. cerevisiae deletion strains, locus YPL055C, strain LGE1, hits give low values 0.972 | S. cerevisiae deletion strains, locus YPL241C, strain CIN2, hits give low values 0.969 | S. cerevisiae deletion strains, locus YPR135W, strain CTF4, hits give low values 0.943 | S. cerevisiae strains, strain wild type, hits give low values 0.993

Reference: PubChem BioAssay AID1159580 (chemical genetic matrix, 2015)
